Results as given in PubChem BioAssay (Tox21).
Inconclusive results are not listed. A call without a number means that no potency is given here. The source made the active and inactive calls. The call rests on the fitted dose curve.

Assay: qHTS assay to identify small molecule agonists of the AP-1 signaling pathway - cell viability counter screen (AID 1159525); further: nearly all actives have a fitted effect of over 55% in size
Details: ME-180 AP-1-bla cells viability, ATP luminescence, 5 h; series mostly up to 76.8 µM
Outline: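 Same-well cytotoxicity counter screen of the Tox21 10K library in ME-180 cells. The readout is ATP-dependent luminescence after 5 h compound treatment. Data are normalised to DMSO and tetra n-octyl ammonium bromide controls.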

Row | Structure (SMILES) | outcome
1 | Nc1cccc(Cl)c1 | inactive
2 | CNC(=O)O/N=C(\SC)C(=O)N(C)C | inactive
3 | Clc1cnc(Oc2ccc(Oc3ncc(Cl)cc3Cl)cc2)c(Cl)c1 | inactive
4 | COP(=S)(OC)SCN1C(=O)c2ccccc2C1=O | inactive
5 | COc1cc(-c2ccc(N)c(OC)c2)ccc1N | inactive
6 | Cc1cc(Cl)ccc1OC(C)C(=O)O (centres undefined) | inactive
7 | COP(=S)(OC)Oc1ccc(SC)c(C)c1 | inactive
8 | O=C(O)COc1ccccc1 | inactive
9 | O=C(O)C(Br)Br | inactive
10 | C/C=C/c1ccc2c(c1)OCO2 | inactive
11 | CN1C(=O)CCS(=O)(=O)C1c1ccc(Cl)cc1 (centres undefined) | inactive
12 | CC(C)CCCCCCOC(=O)c1ccccc1C(=O)OCCCCCCC(C)C | inactive
13 | COS(=O)(=O)OC | inactive

Assay: qHTS assay to identify small molecule agonists of the AP-1 signaling pathway (AID 1159526)
Details: ME-180 (cervical carcinoma) AP-1-bla reporter, beta-lactamase FRET ratio, 5 h; series mostly up to 76.8 µM

Row | Structure (SMILES) | Potency
14 | c1ccc2c(c1)CCCC2 | inactive
15 | CNc1cnn(-c2cccc(C(F)(F)F)c2)c(=O)c1Cl | inactive
16 | CNC(=O)O/N=C/C(C)(C)S(C)(=O)=O | inactive
17 | Nc1cccc(Cl)c1 | inactive
18 | CNC(=O)O/N=C(\SC)C(=O)N(C)C | inactive
19 | COC(C)(C)CCCC(C)C/C=C/C(C)=C/C(=O)OC(C)C (centres undefined) | inactive
20 | CN(C)C(=O)Nc1cccc(C(F)(F)F)c1 | inactive
21 | CN(C)NC(=O)CCC(=O)O | inactive
22 | CN(C)C(=O)Cl | inactive
23 | Clc1cnc(Oc2ccc(Oc3ncc(Cl)cc3Cl)cc2)c(Cl)c1 | inactive
24 | COP(=S)(OC)SCN1C(=O)c2ccccc2C1=O | inactive
25 | COc1cc(-c2ccc(N)c(OC)c2)ccc1N | inactive
26 | N#CN=C(N)N | inactive
27 | O=S(=O)(O)OOS(=O)(=O)O | inactive
28 | ClC(Cl)c1ccccc1 | inactive
29 | Cc1cc(Cl)ccc1OC(C)C(=O)O (centres undefined) | inactive

Row | Structure (SMILES) | Potency
30 | COP(=S)(OC)Oc1ccc(SC)c(C)c1 | inactive
31 | CCOc1ccc(N)cc1 | inactive
32 | O=C(O)COc1ccccc1 | inactive
33 | ClCCOCCCl | inactive
34 | CC(C)(C)C(=O)CCl | inactive
35 | O=C(O)C(Br)Br | inactive
36 | C=CC(=O)OCC(CC)CCCC (centres undefined) | inactive
37 | C/C=C/c1ccc2c(c1)OCO2 | inactive
38 | CCNc1nc(Cl)nc(NC(C)C)n1 | inactive
39 | Oc1c(Br)cc(Br)cc1Br | inactive
40 | CN1C(=O)CCS(=O)(=O)C1c1ccc(Cl)cc1 (centres undefined) | inactive
41 | CC(C)CCCCCCOC(=O)c1ccccc1C(=O)OCCCCCCC(C)C | inactive
42 | CCCCCCCCCCCCCCCCCC(=O)O | inactive
43 | COS(=O)(=O)OC | inactive
44 | OC[C@@H](O)[C@H]1O[C@@H]2O[C@H](C(Cl)(Cl)Cl)O[C@@H]2[C@H]1O | inactive
